For eight compounds, growth results are on record in PubChem BioAssay (NCI).

Some test systems named below: HCT-15 colon; HT29 colon; SNB-75 CNS; SNB-19 CNS; PC-3 prostate; SK-MEL-5 melanoma; UACC-62 melanoma; LOX IMVI melanoma; SK-MEL-28 melanoma; SK-MEL-2 melanoma; EKVX NSCLC; SN12C renal; UO-31 renal; TK-10 renal; ACHN renal; CAKI-1 renal; A498 renal; CCRF-CEM leukemia; MOLT-4 leukemia; U251 CNS.
Assay in all cases: NCI-60 one-dose screen, 48 h (100 = growth as untreated, 0 = no growth, -100 = all killed)
What all share (details): 10 µM unless noted

This is part of a sample that, as a whole, favours compounds with a hit. Of some 83,000 tested, about 20% had one in any assay.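 Growth was measured after 48 h exposure to one concentration of compound in 96-well plates. Values under 10 count as active.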 A number with no mark means an inactive call. Calls of active or inactive are those of the source.

With `O=S(=O)(NCCNc1nccc(-c2c(-c3ccc(F)c(O)c3)nc3occn23)n1)c1ccc(Cl)cc1`, the growth in the experiment with HCT-15 colon was 98.9%; with HT29 colon, 92.3%; with SNB-75 CNS, 85.2%; in the experiment on SNB-19 CNS, 101%; with PC-3 prostate, 79.8%; in the experiment with SK-MEL-5 melanoma it was 60.9%. The growth was 23.9% with UACC-62 melanoma; 45.5% in the experiment with LOX IMVI melanoma; 40.1% in the experiment with SK-MEL-28 melanoma; 42.2% in the experiment on SK-MEL-2 melanoma; 104% in the experiment with EKVX NSCLC; 80.7% in the experiment on SN12C renal. For the same compound, the growth in the experiment on UO-31 renal is 81.6%; in the experiment on TK-10 renal it was 122%; with ACHN renal, 76.5%; in the experiment with CAKI-1 renal it was 92.7%; in the experiment on A498 renal it was 97.9%; in the experiment on CCRF-CEM leukemia, 70.7%. Further, the growth with MOLT-4 leukemia is 84.1%.
For `N#Cc1c(-c2ccc(Cl)cc2)nc(NN2C(=O)c3ccccc3C2=O)nc1N1CCOCC1`, the growth in the experiment with HCT-15 colon is 112%; with HT29 colon it was 108%; in the experiment with SNB-75 CNS, 84.6%; in the experiment on SNB-19 CNS it was 94.1%; in the experiment on U251 CNS, 106%; in the experiment with PC-3 prostate, 110%. In addition, the growth in the experiment with SK-MEL-5 melanoma was 101%; with UACC-62 melanoma, 101%; with LOX IMVI melanoma, 102%; with SK-MEL-28 melanoma, 117%; in the experiment with SK-MEL-2 melanoma, 110%; with EKVX NSCLC it was 103%. Besides, the growth with SN12C renal is 99.9%; in the experiment with UO-31 renal, 84.4%; with ACHN renal, 104%; in the experiment on CAKI-1 renal it was 90.4%; in the experiment on CCRF-CEM leukemia it was 103%; in the experiment with MOLT-4 leukemia, 97.8%.
Regarding `C[C@@H](CO)[C@@H]1CCC=C2CC[C@]3(C)[C@H](CC[C@@H]4[C@@]5(C)CCCNC(C)(C)[C@@H]5CC[C@]43C)[C@H]21`, the growth in the experiment on HCT-15 colon was -5.42% (active); in the experiment on HT29 colon it was 1.93% (active); in the experiment on SNB-75 CNS it was 92.3%; with SNB-19 CNS, 88.4%; with PC-3 prostate, 47.1%; in the experiment on SK-MEL-5 melanoma, 72.2%. The growth was 80.3% in the experiment with UACC-62 melanoma; -52.2% (active) in the experiment with LOX IMVI melanoma; 70.5% with SK-MEL-28 melanoma; 52.1% in the experiment on SK-MEL-2 melanoma; 94.5% in the experiment with EKVX NSCLC; 67.3% in the experiment on SN12C renal. In addition, the growth in the experiment on UO-31 renal was 79.7%; in the experiment on TK-10 renal, 82%; in the experiment on ACHN renal, 87.2%; in the experiment on CAKI-1 renal, 47%; in the experiment with A498 renal it was 76.6%; with CCRF-CEM leukemia, 26.2%. Further, the growth in the experiment with MOLT-4 leukemia is 10.3%.
Regarding `Cn1ccnc1C(=O)/C=C/c1ccc(CC(=O)Nc2cc(C(F)(F)F)cc(C(F)(F)F)c2)cc1`, the growth was 53% in the experiment with HCT-15 colon; 66.4% in the experiment with HT29 colon; 58.3% with SNB-75 CNS; 67.1% with SNB-19 CNS; 55.9% with PC-3 prostate; 76.5% in the experiment on SK-MEL-5 melanoma. Also, the growth in the experiment on UACC-62 melanoma was 67.5%; in the experiment on LOX IMVI melanoma, 56.5%; in the experiment with SK-MEL-28 melanoma, 91.2%; in the experiment on SK-MEL-2 melanoma it was 102%; in the experiment on EKVX NSCLC, 89.8%; in the experiment with SN12C renal it was 67.4%. The growth with UO-31 renal is 63.2%; in the experiment with TK-10 renal, 106%; in the experiment on ACHN renal, 84.5%; in the experiment with CAKI-1 renal, 76.4%; in the experiment on A498 renal, 90%; in the experiment on CCRF-CEM leukemia, 47.5%. Moreover, the growth in the experiment on MOLT-4 leukemia is 14.7%.
For `CCN(C)S(=O)(=O)Nc1cccc(Nc2ncnc3cc(NC(=O)CCl)ccc23)c1Cl`, the growth in the experiment on HCT-15 colon was -12.3% (active); in the experiment with HT29 colon, -56.9% (active); with SNB-75 CNS, 6.04% (active); in the experiment on SNB-19 CNS, 16.7%; with PC-3 prostate, 0.153% (active); in the experiment on SK-MEL-5 melanoma, -83.6% (active). Further, the growth with UACC-62 melanoma was -22.5% (active); with LOX IMVI melanoma, -79% (active); with SK-MEL-28 melanoma it was 28.8%; in the experiment on SK-MEL-2 melanoma, 17.7%; in the experiment on EKVX NSCLC, 18.4%; in the experiment on SN12C renal it was -27.9% (active). In addition, the growth was -87.4% (active) in the experiment on UO-31 renal; 1.2% (active) with TK-10 renal; -67.8% (active) with ACHN renal; -15.4% (active) with CAKI-1 renal; 81.7% in the experiment with A498 renal; 5.41% (active) in the experiment on MOLT-4 leukemia.
Regarding `Clc1cccc(Nc2ncnc3ccc(-c4cnc5[nH]ccc5c4)cc23)c1`, the growth is 69.4% with HCT-15 colon; 54.1% with HT29 colon; 84.7% in the experiment with SNB-75 CNS; 82.3% in the experiment with SNB-19 CNS; 70.5% in the experiment with PC-3 prostate; 75.4% in the experiment with SK-MEL-5 melanoma. The growth was 90.2% with UACC-62 melanoma; 86.2% with LOX IMVI melanoma; 96% in the experiment on SK-MEL-28 melanoma; 81.3% in the experiment on SK-MEL-2 melanoma; 10% in the experiment with EKVX NSCLC; 77.3% with SN12C renal. Moreover, the growth with UO-31 renal is 54.9%; in the experiment on TK-10 renal, 14.4%; in the experiment with ACHN renal, 47.1%; in the experiment with CAKI-1 renal it was 49%; with A498 renal, 23.1%; in the experiment with CCRF-CEM leukemia, 66.7%. The growth in the experiment on MOLT-4 leukemia was 50.1%.
Consider `C=C1C(=O)O[C@H]2[C@H]1CC/C(COC(=O)c1cc3ccccc3s1)=C\CC[C@@]1(C)O[C@@H]21`, for which the growth in the experiment with HCT-15 colon is -62.4% (active); with HT29 colon, -75.4% (active); in the experiment with SNB-75 CNS it was -7.28% (active); in the experiment with SNB-19 CNS, -9.05% (active); in the experiment on PC-3 prostate, -56% (active); with SK-MEL-5 melanoma, -93.8% (active). Besides, the growth with UACC-62 melanoma was -61.1% (active); in the experiment with LOX IMVI melanoma, -83.7% (active); with SK-MEL-28 melanoma, -70.7% (active); with SK-MEL-2 melanoma, -67.2% (active); with EKVX NSCLC it was -81.1% (active); in the experiment on SN12C renal it was -43.9% (active). The growth in the experiment on UO-31 renal is -94.3% (active); in the experiment on TK-10 renal, -91.9% (active); with ACHN renal it was -91.3% (active); in the experiment with CAKI-1 renal it was -72.6% (active); with A498 renal, 61.9%; in the experiment on CCRF-CEM leukemia, -25.3% (active). Further, the growth in the experiment on MOLT-4 leukemia is -4.09% (active).
As to `Cn1c(I)c(C#CCO[Si](C)(C)C(C)(C)C)c(=O)[nH]c1=O`, the growth was 91% with HCT-15 colon; 113% in the experiment on HT29 colon; 99.9% with SNB-75 CNS; 104% in the experiment on SNB-19 CNS; 109% with U251 CNS; 96.5% in the experiment on PC-3 prostate. In addition, the growth was 103% with SK-MEL-5 melanoma; 101% in the experiment on UACC-62 melanoma; 99.9% in the experiment with LOX IMVI melanoma; 30.7% with SK-MEL-28 melanoma; 69.2% in the experiment on SK-MEL-2 melanoma; 105% with EKVX NSCLC. For the same compound, the growth in the experiment with SN12C renal was 114%; in the experiment on UO-31 renal it was 25.3%; in the experiment on ACHN renal, 99.7%; with CAKI-1 renal it was 103%; in the experiment with CCRF-CEM leukemia, 5.42% (active); in the experiment with MOLT-4 leukemia it was -22.9% (active).
